D1 agonist = activates the human D1 dopamine receptor. 360,000 tested, 1% active. HEK293 T-REx D1 cells, calcium flux, agonist mode. activation, % at 2 µM. P21728; in the data active = activation above about 30%; also: 0% is about no effect
Target sequence (P21728 whole entry, looked up): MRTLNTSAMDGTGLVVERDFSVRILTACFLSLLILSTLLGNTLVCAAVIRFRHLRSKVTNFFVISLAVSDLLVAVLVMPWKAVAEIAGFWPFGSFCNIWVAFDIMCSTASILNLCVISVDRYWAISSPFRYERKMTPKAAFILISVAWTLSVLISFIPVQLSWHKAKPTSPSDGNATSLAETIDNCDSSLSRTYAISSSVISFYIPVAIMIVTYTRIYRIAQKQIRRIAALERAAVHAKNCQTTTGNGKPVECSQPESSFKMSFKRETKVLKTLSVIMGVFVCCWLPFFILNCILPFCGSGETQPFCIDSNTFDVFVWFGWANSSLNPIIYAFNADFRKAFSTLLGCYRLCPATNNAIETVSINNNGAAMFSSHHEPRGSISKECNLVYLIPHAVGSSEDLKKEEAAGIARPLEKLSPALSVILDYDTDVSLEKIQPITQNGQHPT
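Agonism was scored from calcium flux recorded over 180 s (1 read/s) after pintool compound addition, following a 10-cycle baseline. Cells were inducible force-coupled HEK293 TREx D1, plated overnight at 30 C and loaded with no-wash calcium dye.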
DRD3 agonist = agonists of human D3 dopamine receptor | P35462 | 410,000 tested, 0.58% active | max activation, % | D3R DiscoveRx beta-arrestin cells, luminescence, 90 min; in the data active = max activation above about 30%; also: 0% is about no effect
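Agonist mode: compounds and dopamine controls were applied to plated cells for 90 min at 37 degrees C after an overnight attachment at 1500 cells/well. Luminescent read-out followed 30 - 60 minutes at room temperature with DiscoveRx detection reagent.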
D1 antagonist = human D1 dopamine receptor antagonism; P21728; HEK293 TREx D1 cells, calcium flux, dopamine EC80; hits give low values; activity change, negative = inhibition, % at 10 µM; 360,000 tested, 3.2% active; AID 504652; in the data active = activity change below about -30%; also: % is scaled to controls: 0 for no effect and ±100 for the full control effect
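HEK293 T-REx cells expressing inducible, force-coupled D1 receptor; no-wash Ca dye, 30–90 min RT. Cmpd → 180 s read at 1 Hz → EC80 DA → 180 s read.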
DRD3 antagonist = D3 dopamine receptor (human) antagonism; P35462; D3R cells, DiscoveRx beta-arrestin luminescence, antagonist mode; hits give low values; max response, negative = inhibition, %; 360,000 tested, 2.5% active; AID 652054; in the data active = max response below about -50%; inconclusive = no clear call, values can overlap the other calls; also: % is scaled to controls: 0 for no effect and ±100 for the full control effect
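Cells expressing the human receptor were seeded at 1500 cells/well, incubated overnight at 37 degrees C in 5% CO2, then exposed to library compounds with dopamine controls for 90 minutes at 37 degrees C before luminescent detection.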
D1 PAM = human D1 dopamine receptor positive modulation; P21728; HEK293 TREx D1 cells, calcium flux, dopamine EC20 potentiation; potentiation, % at 10 µM; 360,000 tested, 0.036% active; AID 504651; in the data active = potentiation above about 30%; also: 0% is about no effect
* = called active by the depositor; ? = inconclusive; . = no result given. Only some compounds are listed: those with a hit (about 6.1% of all), similar ones and a draw of the others.

SMILES	D1 agonist	DRD3 agonist	D1 antagonist	DRD3 antagonist	D1 PAM
CCOC(=O)C1Nc2ccccc2C2c3ccccc3CC12 (centres undefined)	.	-16	.	-9	.
NC(=O)C(c1ccccc1)C1CCCCC1 (centres undefined)	3	3	-15	21	-3
COc1ccc(/C=C2\N=C(SC)N(c3ccccc3OC)C2=O)cc1	14	-7	-34*	-4	-8
O=C(CCCC(=O)OCC(=O)c1cccs1)Nc1ccc(F)cc1	3	-6	-2	16	2
CCC(C)NC(=O)c1cc(CC(C)C)on1 (centres undefined)	2	-3	-30*	8	1
O=C(CNC(=O)c1ccc(Br)o1)Nc1ccncc1	0	0	-64*	4	-4
CC1(C)CC(=O)C=C(NC2=CC3OC(c4ccccc4)OCC3OC2=O)C1 (centres undefined)	5	-4	6	-54*	-1
CCn1nc(-c2ccccc2)c(-c2ccccc2)c(C(=O)Nc2ccccc2C#N)c1=O	2	13	-2	.	2
CCCc1c(-c2ccccc2F)ncn1CCc1ccccc1OC	.	4	.	13	.
CC(C)c1ccccc1OCCCCCN1CCOCC1	.	-15	.	-54*	.
O=C(c1cccc(S(=O)(=O)N2CCc3ccccc32)c1)N1CCOCC1	.	-9	.	25	.
CC(C)C(=O)Nc1cccc(NC(=O)c2cc3ccccc3o2)c1	0	-3	-30*	4	-9
CCCN1Cc2cccc(C(=O)N3CCN(c4cc(Cl)ccc4C)CC3)c2C1=O	27	-4	-3	-51*	.
CCC1CCCCN1C(=O)C1CC(c2cc(Cl)c(OC)cc2OC)=NO1 (centres undefined)	3	-28	-8	0	-2
COc1cc(OC)cc(C(=O)Nc2sc3c(c2C(N)=O)CCC3)c1	-1	-6	4	-19	3
CCCn1c(=O)n(CC(=O)NCC2CCCO2)c(=O)c2c3c(sc21)COC(C)(C)C3 (centres undefined)	1	-11	-9	0	0
CCc1nc(-c2cc(S(=O)(=O)N3CCN(c4ccc(F)cc4)CC3)ccc2OC)no1	-2	6	12	.	1
CSc1nnc(C)c(/C=C/Nc2ccc(C)cc2)n1	46*	-8	-5	?	-2
Cn1c(CN2CCCC2)nc2cc(NS(=O)(=O)c3ccc(Cl)cc3)ccc21	47*	-19	-14	-104*	-6
CCc1nc2sc3c(c2c(=O)n1CCO)CCC3	0	7	-44*	-3	0
CN(C)CC/C=C1/c2ccccc2CSc2ccccc21	.	-21	.	.	.
CC(C)NC(=O)C1(C)CN(S(C)(=O)=O)CC(=O)N1C1CC1 (centres undefined)	.	7	.	16	.
COc1cc2c(=O)n(CCC(=O)NCC3CCCO3)c(=O)n(CC(=O)c3ccc(Cl)cc3)c2cc1OC (centres undefined)	0	0	-30*	139	-7
O=C(CN(Cc1cccs1)C(=O)CNS(=O)(=O)c1ccc(Cl)cc1)NCC1CCCO1 (centres undefined)	1	7	9	5	-4
NC(=O)C1CC2(C1)CC(C(N)=O)C2 (centres undefined)	.	-11	.	?	.
SMILES	D1 agonist	DRD3 agonist	D1 antagonist	DRD3 antagonist	D1 PAM
CC(=O)c1cccc(N=Nc2c(-c3ccccc3)[nH]n(-c3ccccc3)c2=O)c1	0	0	-31*	-21	0
NS(=O)(=O)c1ccc(NC2=CC(=O)C(=O)c3ccccc32)cc1	1	-7	-6	-53*	-6
O=C1/C(=C/c2ccccn2)COc2ccccc21	2	-5	-20	9	1
N#CCc1ccc(NC(=O)c2ccc(CN3CCc4ccccc4C3)cc2)cc1	5	-20	-11	-53*	-13
CCN(CC)S(=O)(=O)c1ccc2c(c1)N(CC(=O)Nc1ccc(F)cc1F)C(=O)C1CCCN21 (centres undefined)	3	2	-32*	.	1
CC(NC(=O)Cn1ccc2cc(S(=O)(=O)N3CCCCCC3)ccc21)c1ccccc1 (centres undefined)	4	-11	-4	.	0
Cc1oc2cc3oc(=O)c(CCC(=O)NCCN4CCOCC4)c(C)c3cc2c1C	3	41*	-3	9	1
OC1CNc2c(ccc3ccccc23)C1 (centres undefined)	.	7	.	2	.
Cc1cc(C)nc(SCc2csc(-c3ccccc3)n2)n1	6	-2	-10	?	3
CC(C)Oc1ccc(CNC(=O)c2ccc3c(c2)N(C)CCS3)cc1	3	-9	11	-74*	-7
Cc1c(C(=O)Nc2ccc(S(=O)(=O)N(C)C3CCN(C)CC3)cc2)oc2c(Cl)cccc12	59*	-11	-60*	-66*	-2
Cc1ccc(NC(=O)C(Cc2c[nH]c3ccccc23)NC(=O)OC(C)(C)C)c(C)c1 (centres undefined)	2	-13	-35*	.	-5
O=C(Nc1ccc(Cl)cc1)c1ccc(CN2CCc3ccccc3C2)cc1	1	-22	-15	-16	-5
O=C(NCCc1ccc(Cl)cc1)c1cccn1-c1nnc(N2CCCCC2)s1	2	-7	-7	.	4
Cc1nc2[nH]c(=O)c3c(n2n1)NC1=C(C(=O)CC(C)(C)C1)C3c1ccccc1 (centres undefined)	5	-1	-51*	20	-3
COc1ccccc1N1CCN(C(=O)CSc2nc3ccccc3nc2N2CCC(C)CC2)CC1	7	25	15	35	12
COc1cc(OC)c2ccc(=O)oc2c1C(CCN1CCN(c2ccccc2)CC1)c1ccc(N(C)C)cc1 (centres undefined)	0	-62	-74*	-115*	-13
O=C(c1ccc(Br)cc1)C(CN1CCOCC1)c1ccccc1 (centres undefined)	4	-43	-9	-88*	14
Cc1oc(-c2ccc(Cl)cc2)nc1CN1CCC(C(=O)NCCCN2CCCC2=O)CC1	2	4	3	0	-5
O=C(Nc1ccc(Cl)cc1)Nc1nc(-c2sccc2Br)cs1	2	7	1	0	-2
O=C(/C=C/c1c(Cl)cccc1Cl)n1cccn1	7	-8	-14	-74*	-10
COc1ccc(S(=O)(=O)N(CC(=O)NCCSc2ccc(C)cc2)c2ccc(C)cc2)cc1	56*	1	-19	.	2
Cc1ccccc1-c1nc(CN2CCC(C(=O)NCc3cccnc3)CC2)c(C)o1	-4	-21	-4	-12	-4
CCCc1ccc(OCC(O)CN2CCc3ccccc3C2)cc1 (centres undefined)	4	-19	35	-94*	-1
O=C(Nc1ccc(Nc2ccccc2)cc1)c1ccc(Cl)cc1Cl	.	12	.	-12	.
COC(=O)c1ccccc1NC(=O)c1ccccc1OC	1	6	-2	-15	-3

Compound activity from PubChem.
